Assay outcomes: PubChem BioAssay, National Center for Advancing Translational Sciences (NCATS)
Methyltransferases = Primary Screen for Target Class Profiling of Small Molecule Inhibitors of Methyltransferases; purified enzyme, MTase-Glo SAH luminescence; hits give low values; calls only at 40 µM; 25,000 compounds, 3.9% hits; call rule not given here
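Each enzyme was assayed with SAM and its substrate. SAH formation detected by MTase-Glo luminescence; single-point 40 uM screen[…].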
Each line names hits and unclear results; the compound was inactive in the other large screens; ! = not confirmed by another sample. This is one part of a sample in which hits are shown more often than they occur.

N[C@@H](Cc1cc(I)c(Oc2cc(I)c(O)c(I)c2)c(I)c1)C(=O)O	Methyltransferases active
Cc1cc(C)cc(NC(=O)Cn2nc3n(CCc4ccccc4)c(=O)c4ccccc4n3c2=O)c1	none
COc1cc(OC)cc(N2C(=O)c3cc4ccccc4n3CC2(C)C(=O)NC2CCCC2)c1 (configuration not stated)	none
CCC(C)NC(=O)c1ccc2c(=O)n(CC(C)C)c3nn(Cc4ccccc4Cl)c(=O)n3c2c1 (configuration not stated)	none
COc1ccc(C(=O)Cn2nc3n(CC(C)C)c(=O)c4ccccc4n3c2=O)cc1OC	none
COc1ccccc1CN1C(=O)c2ccc(-c3ccccc3)n2CC1(C)C(=O)NC1CCCC1 (configuration not stated)	none
O=C(CSc1nnc2n(Cc3ccc(F)cc3)c(=O)c3ccccc3n12)Nc1ccc(F)cc1F	none
CCCCNC(=O)c1cc2n(n1)CC(C)(C(=O)NC1CCCCCC1)N(C)C2=O (configuration not stated)	none
COc1ccccc1N1CCN(CCN(C(=O)c2ccc(F)cc2)c2ccccn2)CC1	none
C[C@@H]1CN(c2ccc(C(=O)N3CCC(N4CCOCC4)CC3)cn2)C[C@H](C)O1	none
Brc1c(Br)c(Br)c2[nH]cnc2c1Br	Methyltransferases active
O=c1[nH]ccc2cc(OC3CCNCC3)ccc12	none
Cc1ccc(Cn2c(=O)c3ccccc3n3c(CCC(=O)N4CCC(Cc5ccccc5)CC4)nnc23)cc1	none
Cc1ccc(C(=O)CSc2nnc3n(C)c(=O)c4ccc(C(=O)NC5CCCC5)cc4n23)c(C)c1	none
COc1ccc(CN2CCCC3(CC(c4cccc(C(F)(F)F)c4)=NO3)C2)cc1 (configuration not stated)	none
CCN1C(=O)c2cc(C(=O)NCc3ccc(N(C)C)cc3)nn2CC1(C)C(=O)NC1CCCC1 (configuration not stated)	none
C=C1C(=O)OC2C3=C(C)C(=O)CC3C(C)CC(O)C12 (configuration not stated)	none
Cc1ccc(-c2nnc3n(CCc4ccccc4)c(=O)c4ccccc4n23)cc1	none
CC1(C)CC[C@]2(C(=O)O[C@@H]3O[C@H](CO)[C@@H](O)[C@H](O)[C@H]3O)CC[C@]3(C)C(=CCC4[C@@]5(C)CC[C@H](O[C@@H]6O[C@H](C(=O)O)[C@H](O)[C@H](O)[C@H]6O)C(C)(C)C5CC[C@]43C)[C@@H]2C1 (some centres not stated)	Methyltransferases active
CCS(=O)(=O)c1cccc(-c2cc(C(=O)NC3CCN(C)CC3)c(C)c3[nH]c4ncc(C)cc4c23)c1	Methyltransferases active
COc1ccccc1N1CCN(CCCCN2C(=O)c3ccccc3C2=O)CC1	none
O=C(Cn1ccc2cc(S(=O)(=O)N3CCCCC3)ccc21)NCc1ccc(Cl)cc1	none
CC(C)CNC(=O)c1ccc2c(=O)n(CC(C)C)c3nn(CC(N)=O)c(=O)n3c2c1	none
CC1CCCCC1NC(=O)C1(C)Cn2c(nc3ccccc32)C(=O)N1Cc1ccccc1 (configuration not stated)	none
COc1ccc(-c2n[nH]n3c2nc(=O)c2ccc(C(=O)NCCC(C)C)cc23)cc1	none
COc1ccc(N2C(=O)c3cc(-c4ccccc4)nn3CC2(C)C(=O)NCc2ccccc2)cc1 (configuration not stated)	none
Cc1ccc(CNC(=O)Cn2nc3n(CC(C)C)c(=O)c4ccccc4n3c2=O)cc1	none
C=C1C(=O)O[C@@H]2C3=C(C)CCC[C@]3(C)CC[C@@]12O	Methyltransferases active
COc1c(CCC(=O)O)cccc1O[C@@H]1O[C@H](CO)[C@@H](O)[C@H](O)[C@H]1O	Methyltransferases active
O=C(Nc1ccc(F)cc1F)N1Cc2c(sc3c2CCCC3)-n2cccc2C1c1ccccc1 (configuration not stated)	none
CC1(C(=O)NC2CCCCCCC2)Cn2c(cc3sccc32)C(=O)N1Cc1cccnc1 (configuration not stated)	none
C=C(C)C(=O)OC1CC(CO)CCC/C(CO)=C/C2OC(=O)C(=C)C21 (configuration not stated)	none
CCCn1c(=O)c2ccc(C(=O)NC3CCCCC3)cc2n2c(=O)n(CC(=O)NC3CCCCC3)nc12	none
C=C1C(=O)OC2/C=C(\CO)CC/C=C(\C=O)CC(OC(=O)CC(C)C)C12 (configuration not stated)	Methyltransferases active
CCOc1ccc(CN2C(=O)c3cc4oc(C)cc4n3CC2(C)C(=O)NC2CCCCCC2)cc1 (configuration not stated)	none
Nc1nonc1-c1nc2cnccc2n1C1CCCCC1	Methyltransferases active
COc1cc(/C=C/C(=O)OC2CC(C)=C(C(=O)O)/C2=C/CO[C@@H]2O[C@H](CO)[C@@H](O)[C@H](O)[C@H]2O)ccc1O (some centres not stated)	none
COc1ccccc1C(=O)N(Cc1ccccc1)S(=O)(=O)c1ccc2c(c1)n(C)c(=O)n2C	none
COc1ccccc1CN1C(=O)c2cc3ccccc3n2CC1(C)C(=O)NC1CCCC1 (configuration not stated)	none
C=C1C(=O)OC2C1CCC1(C)C(O)CC=C(C)C21 (configuration not stated)	Methyltransferases active
CC(C)CCNC(=O)C1(C)Cn2c(c(-n3cccc3)c3ccccc32)C(=O)N1CCc1cccs1 (configuration not stated)	none
CC1CCN(C(=O)Cn2c(=O)oc3cc(S(=O)(=O)N4CCCCC4C)ccc32)CC1 (configuration not stated)	none
CC1CCN(S(=O)(=O)c2cccc3c2C(=O)c2ccccc2C3=O)CC1	none
O=C1CCN(Cc2cccc(F)c2)CCCCCCN1	none
CCCn1c(=O)c2ccc(C(=O)NC3CCCCC3)cc2n2c(=O)n(Cc3ccccc3C)nc12	none
Cc1cc(C)c(NC(=O)c2ncn3c2C(=O)N(C2CC2)C(C)(C(=O)NCc2ccc(F)cc2)C3)c(C)c1 (configuration not stated)	none
CCOC(=O)c1cc2n(n1)CC(C)(C(=O)NCc1ccccc1)N(Cc1cccc(OC)c1OC)C2=O (configuration not stated)	none
CCN(CC)c1nc2c(S(=O)(=O)c3ccc(C(C)C)cc3)nnn2c2ccccc12	none
CCCn1c(=O)c2ccc(C(=O)NC3CCCC3)cc2n2c(=O)n(CC(=O)Nc3ccc(C)cc3)nc12	none
c1ccc2c(Nc3nnc(-c4ccncc4)s3)cccc2c1	none
CNC(=O)[C@H]1O[C@@H](n2cnc3c(NCc4ccc(N)cc4)ncnc32)[C@H](O)[C@@H]1O	none
CC(C)OCCCn1c(=O)c2ccccc2n2c(SCc3ccccc3F)nnc12	none
Cc1ccc(N2C(=O)c3cc(-c4ccco4)nn3CC2(C)C(=O)NC2CCCCC2)c(C)c1 (configuration not stated)	none
O=C1CN(Cc2c(F)cccc2Cl)S(=O)(=O)c2ccccc2N1Cc1ccccc1F	none
CNC1CCC(N(Cc2cccc(-c3ccncc3)c2)C(=O)c2sc3ccccc3c2Cl)CC1 (configuration not stated)	Methyltransferases active
CCCC1c2cccn2CCN1C(=O)Nc1ccccc1OCC (configuration not stated)	none
CC1(C(=O)NC2CCCCC2)Cn2nc(-c3ccco3)cc2C(=O)N1CCc1ccccc1 (configuration not stated)	none
O=C(/C=C/c1ccc(O)cc1)OC[C@H]1O[C@H](O[C@@]2(CO)O[C@@H](CO)[C@H](O)[C@H]2O)[C@H](O)[C@@H](O)[C@@H]1O	none
C=C1C(=O)OC2/C=C(/C)C3=CC(=O)C(C)(CC(OC(=O)/C(C)=C/COC(C)=O)C12)O3 (configuration not stated)	Methyltransferases active
CC1(C(=O)NCc2ccccc2)Cc2ccccc2C(=O)N1Cc1cccc(C(F)(F)F)c1 (configuration not stated)	none
